# Results taken from PubChem BioAssay (EPA / NIEHS).
# “And” between values parts separate entries of the source, which are not always exact repeats. Identical values can stand only once. Inconclusive results are not listed. The source made the active and inactive calls. Rule for the calls: active = hit-call score of the fitted dose curve at least 0.9, where 1 is the maximum; inconclusive = response in the unintended direction; inactive = score below 0.9.
# Target: human Insulin Receptor (InsR), INSR (gene 3643) (UniProt P06213)
# Experiment: NVS_ENZ_hInsR: NovaScreen (NVS) Enzymatic Assay for human Insulin Receptor (InsR) (AID 2283168)
# In short: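 Cell-free enzyme assay read 1 h post-dose by fluorescence after substrate/product mobility-shift separation. Duplicate 25 uM primary screen, then singleton concentration-response up to 50 uM for compounds passing threshold; loss of signal vs DMSO.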
# human Insulin Receptor (InsR), INSR (gene 3643), sequence (P06213 whole entry, looked up): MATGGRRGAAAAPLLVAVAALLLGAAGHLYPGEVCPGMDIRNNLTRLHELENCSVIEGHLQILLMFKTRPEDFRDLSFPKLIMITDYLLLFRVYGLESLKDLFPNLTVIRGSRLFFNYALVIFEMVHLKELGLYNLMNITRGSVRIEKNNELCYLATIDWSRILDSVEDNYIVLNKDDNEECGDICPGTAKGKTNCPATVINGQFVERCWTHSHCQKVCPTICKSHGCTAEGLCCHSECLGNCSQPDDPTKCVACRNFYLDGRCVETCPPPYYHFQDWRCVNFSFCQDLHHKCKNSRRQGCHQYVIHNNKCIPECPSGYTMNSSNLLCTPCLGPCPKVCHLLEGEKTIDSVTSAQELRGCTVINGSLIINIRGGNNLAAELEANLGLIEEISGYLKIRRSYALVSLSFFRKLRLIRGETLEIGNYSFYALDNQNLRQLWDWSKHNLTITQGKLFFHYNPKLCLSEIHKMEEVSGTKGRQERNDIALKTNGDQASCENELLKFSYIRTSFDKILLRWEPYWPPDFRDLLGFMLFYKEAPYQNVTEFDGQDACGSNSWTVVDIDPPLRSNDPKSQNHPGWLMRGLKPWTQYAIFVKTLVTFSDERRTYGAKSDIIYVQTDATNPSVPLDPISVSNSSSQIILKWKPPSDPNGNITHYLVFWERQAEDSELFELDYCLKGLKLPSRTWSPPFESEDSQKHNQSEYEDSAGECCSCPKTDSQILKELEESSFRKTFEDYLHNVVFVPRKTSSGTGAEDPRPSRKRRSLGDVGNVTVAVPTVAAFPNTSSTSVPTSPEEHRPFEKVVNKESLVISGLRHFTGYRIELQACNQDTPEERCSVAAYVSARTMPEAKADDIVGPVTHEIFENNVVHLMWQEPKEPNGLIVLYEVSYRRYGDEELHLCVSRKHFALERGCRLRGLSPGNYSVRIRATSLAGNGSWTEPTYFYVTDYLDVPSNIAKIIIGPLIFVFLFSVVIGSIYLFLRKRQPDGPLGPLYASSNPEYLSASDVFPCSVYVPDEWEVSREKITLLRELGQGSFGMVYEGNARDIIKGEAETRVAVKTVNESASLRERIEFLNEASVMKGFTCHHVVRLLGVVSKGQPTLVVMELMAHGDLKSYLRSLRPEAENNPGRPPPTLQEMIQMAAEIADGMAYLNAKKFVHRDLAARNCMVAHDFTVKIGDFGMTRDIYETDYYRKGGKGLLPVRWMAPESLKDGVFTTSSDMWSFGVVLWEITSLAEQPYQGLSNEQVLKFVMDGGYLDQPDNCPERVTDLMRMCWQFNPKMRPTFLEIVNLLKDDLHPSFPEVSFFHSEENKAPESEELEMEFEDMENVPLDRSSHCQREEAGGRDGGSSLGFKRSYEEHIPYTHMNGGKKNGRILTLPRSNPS
SMILES,outcome,AC50
O=C(O)C(F)(F)C(F)(F)C(F)(F)C(F)(F)C(F)(F)C(F)(F)C(F)(F)F,inactive,
COC(=O)c1ccccc1CS(=O)(=O)NC(=O)Nc1nc(OC)cc(OC)n1,inactive,
O=S(=O)(O)C(F)(F)C(F)(F)C(F)(F)C(F)(F)C(F)(F)C(F)(F)C(F)(F)C(F)(F)F,,11.7 µM (active)

# Target: human Janus Kinase 2 (Jak2), JAK2 (gene 3717) (UniProt O60674)
# Experiment: NVS_ENZ_hJak2: NovaScreen (NVS) Enzymatic Assay for human Janus Kinase 2 (Jak2) (AID 2283169)
# Procedure: NVS_ENZ_hJak2 is a biochemical, single-readout assay that uses extracted gene-proteins in a cell-free assay. Measurements were taken 1 hour after chemical dosing in a 384-well plate.NVS_ENZ_hJak2 is one of one assay component(s) measured or calculated from the NVS_ENZ_hJak2 assay. It is designed to make measurements of enzyme activity, a form of enzyme reporter, as detected with fluorescence intensity signals by Fluorescence and electrophoretic mobility shift technology.Data from the assay component NVS_ENZ_hJak2 was analyzed into 1 assay endpoint. This assay endpoint, NVS_ENZ_hJak2, was analyzed in the positive analysis fitting direction relative to DMSO as the negative control and baseline of activity. Using a type of enzyme reporter, loss-of-signal activity can be used to understand changes in the enzymatic activity as they relate to the gene JAK2. Furthermore, this assay endpoint can be referred to as a primary readout, because this assay has produced multiple assay endpoints where this one serves a enzymatic activity function. To generalize the intended target to other relatable targets, this assay endpoint is annotated to the kinase intended target family, where the subfamily is non-receptor tyrosine kinase.
# Binding assays used specific radioligands (tritiated, iodinated) with non-radioactive competitive displacement ligands in agonist or antagonist protocols (as indicated) and various reference compounds and inhibitors to titrate specific binding to receptors and transporters. Most enzyme assays (CYPs, kinases, phosphatases, proteases, HDACs) used recombinant protein and specific substrates (fluorescence mostly, some colorimetric and radioactive) and inhibitors, followed by a biochemical separation of substrate and product. All assays for the biochemical HTS were initially run in duplicate at a single concentration (10 uM for CYP450 assays and 25 uM for all others). Assay-chemical combinations meeting a pre-defined threshold (e.g., 30% inhibition and other criteria defined below) were then run in singleton concentration-response format with maximum concentration of 20 uM for CYPs and 50 uM for all others. Each assay was run with positive and negative controls, and concurrent controls on every plate. The follow-up (secondary) screen tested active chemical-pairs in concentration series, as well as a few additional assays not tested in the primary screen, some selected negative inactives, and several cases re-run in the concentration series for confirmatory purposes.
# human Janus Kinase 2 (Jak2), JAK2 (gene 3717), sequence (O60674 whole entry, looked up): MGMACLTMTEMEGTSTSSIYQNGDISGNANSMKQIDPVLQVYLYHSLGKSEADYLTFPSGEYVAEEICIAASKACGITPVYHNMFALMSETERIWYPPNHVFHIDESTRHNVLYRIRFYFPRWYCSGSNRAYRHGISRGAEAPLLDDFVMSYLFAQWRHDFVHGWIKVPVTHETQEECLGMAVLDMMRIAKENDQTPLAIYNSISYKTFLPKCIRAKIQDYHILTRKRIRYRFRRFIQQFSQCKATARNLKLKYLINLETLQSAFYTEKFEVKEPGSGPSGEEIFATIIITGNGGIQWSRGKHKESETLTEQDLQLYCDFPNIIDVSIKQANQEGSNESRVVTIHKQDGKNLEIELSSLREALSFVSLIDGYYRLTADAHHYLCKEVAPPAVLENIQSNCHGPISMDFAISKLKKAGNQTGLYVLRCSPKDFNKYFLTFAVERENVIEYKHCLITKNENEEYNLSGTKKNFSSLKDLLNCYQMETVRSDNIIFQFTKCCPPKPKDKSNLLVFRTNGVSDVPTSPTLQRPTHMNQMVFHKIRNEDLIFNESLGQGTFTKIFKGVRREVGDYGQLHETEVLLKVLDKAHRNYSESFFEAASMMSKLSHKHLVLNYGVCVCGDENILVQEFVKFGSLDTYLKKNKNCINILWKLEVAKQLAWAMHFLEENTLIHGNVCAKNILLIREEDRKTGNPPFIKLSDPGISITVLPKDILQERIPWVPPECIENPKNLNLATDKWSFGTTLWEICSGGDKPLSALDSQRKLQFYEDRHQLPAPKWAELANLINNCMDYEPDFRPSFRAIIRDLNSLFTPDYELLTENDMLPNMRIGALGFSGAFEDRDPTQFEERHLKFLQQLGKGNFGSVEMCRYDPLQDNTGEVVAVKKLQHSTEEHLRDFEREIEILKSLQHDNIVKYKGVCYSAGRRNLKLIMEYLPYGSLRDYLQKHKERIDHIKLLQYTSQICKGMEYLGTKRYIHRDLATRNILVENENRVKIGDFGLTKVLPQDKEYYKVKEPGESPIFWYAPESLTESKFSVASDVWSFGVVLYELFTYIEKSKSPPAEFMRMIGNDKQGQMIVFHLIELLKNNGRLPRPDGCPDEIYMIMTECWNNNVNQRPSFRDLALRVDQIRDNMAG
SMILES,outcome,AC50
Oc1cc(Cl)ccc1Oc1ccc(Cl)cc1Cl,inactive,
CC[C@H](C)[C@H]1O[C@]2(C=C[C@@H]1C)C[C@@H]1C[C@@H](C/C=C(\C)[C@@H](O[C@H]3C[C@H](OC)[C@@H](O[C@H]4C[C@H](OC)[C@@H](O)[C@H](C)O4)[C@H](C)O3)[C@@H](C)/C=C/C=C3\CO[C@@H]4[C@H](O)C(C)=C[C@@H](C(=O)O1)[C@]34O)O2 (tested in a mixture with another compound),,13.8 µM (active)
COC(=O)c1ccccc1CS(=O)(=O)NC(=O)Nc1nc(OC)cc(OC)n1,inactive,
CC(C)(C)C(O)C(Oc1ccc(Cl)cc1)n1cncn1 (stereo unspecified),inactive,

# Target: human Mitogen-Activated Protein Kinase 1 (MAPK 1), MAPK1 (gene 5594) (UniProt P28482)
# Experiment: NVS_ENZ_hMAPK1: NovaScreen (NVS) Enzymatic Assay for human Mitogen-Activated Protein Kinase 1 (MAPK 1) (AID 2283175)
# In short: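 Cell-free recombinant human MAPK1 enzymatic assay, fluorescence/electrophoretic mobility shift read at 1 h; loss of signal vs DMSO. Primary screen in duplicate at 25 uM; actives (e.g. ≥30% inhibition) run as concentration-response up to 50 uM.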
# human Mitogen-Activated Protein Kinase 1 (MAPK 1), MAPK1 (gene 5594), sequence (P28482 whole entry, looked up): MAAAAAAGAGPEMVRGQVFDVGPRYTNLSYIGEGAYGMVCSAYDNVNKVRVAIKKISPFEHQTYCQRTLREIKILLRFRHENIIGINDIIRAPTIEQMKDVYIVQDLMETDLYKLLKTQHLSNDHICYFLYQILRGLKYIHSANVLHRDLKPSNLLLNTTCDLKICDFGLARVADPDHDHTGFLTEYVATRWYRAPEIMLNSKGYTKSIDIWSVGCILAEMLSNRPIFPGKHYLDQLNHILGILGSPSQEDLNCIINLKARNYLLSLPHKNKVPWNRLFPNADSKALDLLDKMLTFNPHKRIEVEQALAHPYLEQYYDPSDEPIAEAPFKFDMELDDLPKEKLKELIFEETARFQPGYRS
SMILES,outcome,AC50
COC(=O)c1ccccc1S(=O)(=O)NC(=O)N(C)c1nc(C)nc(OC)n1,inactive,
Oc1cc(Cl)ccc1Oc1ccc(Cl)cc1Cl,inactive,
O=S(=O)(O)C(F)(F)C(F)(F)C(F)(F)C(F)(F)C(F)(F)C(F)(F)C(F)(F)C(F)(F)F,,34.9 µM (active) and 41 µM (active)
CC(C)(C)C(O)/C(=C\c1ccc(Cl)cc1Cl)n1cncn1 (stereo unspecified),inactive,

# Target: Mitogen-activated protein kinase 3 (Homo sapiens) (UniProt P27361)
# Experiment: NVS_ENZ_hMAPK3: NovaScreen (NVS) Enzymatic Assay for human Mitogen-Activated Protein Kinase 3 (MAPK 3) (AID 2283177)
# In short: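 Chemicals were first tested in duplicate at 25 uM, with hits re-run as concentration series (max 50 uM). Recombinant enzyme activity, measured 1 h post-dose in a cell-free format, was read by fluorescence/mobility shift relative to DMSO.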
# Mitogen-activated protein kinase 3 (Homo sapiens), sequence (P27361 whole entry, looked up): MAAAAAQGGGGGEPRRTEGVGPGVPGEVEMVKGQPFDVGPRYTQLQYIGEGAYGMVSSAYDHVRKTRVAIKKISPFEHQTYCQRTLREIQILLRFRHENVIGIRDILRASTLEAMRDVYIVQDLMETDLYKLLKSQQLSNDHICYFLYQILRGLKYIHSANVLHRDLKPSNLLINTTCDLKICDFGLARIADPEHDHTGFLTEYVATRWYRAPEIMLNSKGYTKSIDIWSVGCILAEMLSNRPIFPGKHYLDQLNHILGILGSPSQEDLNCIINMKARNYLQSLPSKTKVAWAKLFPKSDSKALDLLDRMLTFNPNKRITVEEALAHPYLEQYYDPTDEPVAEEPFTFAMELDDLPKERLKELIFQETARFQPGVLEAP
SMILES,outcome,AC50
COC(=O)c1ccccc1S(=O)(=O)NC(=O)N(C)c1nc(C)nc(OC)n1,inactive,
Oc1cc(Cl)ccc1Oc1ccc(Cl)cc1Cl,inactive,
N#Cc1c(Cl)c(Cl)c(Cl)c(C#N)c1Cl,inactive,
O=[N+]([O-])/N=C1\NCCN1Cc1ccc(Cl)nc1,inactive,
O=S(=O)(O)C(F)(F)C(F)(F)C(F)(F)C(F)(F)C(F)(F)C(F)(F)C(F)(F)C(F)(F)F,,32.7 µM (active)

# Target: human MAP Kinase-Activated Protein Kinase 2 (MAPKAPK2), MAPKAPK2 (gene 9261) (UniProt P49137)
# Experiment: NVS_ENZ_hMAPKAPK2: NovaScreen (NVS) Enzymatic Assay for human MAP Kinase-Activated Protein Kinase 2 (MAPKAPK2) (AID 2283178)
# In short: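 Chemicals screened in duplicate at 25 uM, then to 50 uM top concentration in concentration-response, against recombinant human MAPKAPK2; substrate conversion read 1 hr post-dosing by fluorescence after electrophoretic mobility-shift separation, loss-of-signal relative to DMSO.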
# human MAP Kinase-Activated Protein Kinase 2 (MAPKAPK2), MAPKAPK2 (gene 9261), sequence (P49137 whole entry, looked up): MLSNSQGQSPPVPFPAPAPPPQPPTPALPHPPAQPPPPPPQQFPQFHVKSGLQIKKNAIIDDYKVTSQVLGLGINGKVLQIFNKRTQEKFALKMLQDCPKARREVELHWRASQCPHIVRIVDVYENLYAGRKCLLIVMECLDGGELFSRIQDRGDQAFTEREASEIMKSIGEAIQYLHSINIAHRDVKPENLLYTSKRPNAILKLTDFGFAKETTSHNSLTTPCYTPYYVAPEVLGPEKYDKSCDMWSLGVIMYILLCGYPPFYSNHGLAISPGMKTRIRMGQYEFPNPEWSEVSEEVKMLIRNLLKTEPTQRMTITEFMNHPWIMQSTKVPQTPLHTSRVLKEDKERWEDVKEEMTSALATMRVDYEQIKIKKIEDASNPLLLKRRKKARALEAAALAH
SMILES,outcome,AC50
Oc1ccc(Cl)cc1Cc1ccccc1,inactive,
COC(=O)c1ccccc1S(=O)(=O)NC(=O)N(C)c1nc(C)nc(OC)n1,,9.14 µM (active)
O=C(O)C(F)(F)C(F)(F)C(F)(F)C(F)(F)C(F)(F)C(F)(F)C(F)(F)F,inactive,
O=S(=O)(O)C(F)(F)C(F)(F)C(F)(F)C(F)(F)C(F)(F)C(F)(F)C(F)(F)C(F)(F)F,inactive,
Cc1cc(C)nc(NC(=O)NS(=O)(=O)c2ccccc2C(=O)OC2COC2)n1,,18.6 µM (active)
